Source: PubChem
TDP1 cell noCPT = qHTS for Inhibitors of human tyrosyl-DNA phosphodiesterase 1 (TDP1): qHTS in cells in absence of CPT. hit rate 15% among 420,000. Potency, µM (top dose mostly 46.2 µM), without a hit: at the highest dose activity change, negative = growth inhibition, usual class: inhibitors. DT40 Tdp1-/- hTDP1 cells, no CPT, ATP luminescence, 48 h; note: potency is the fitted concentration of half-maximal effect; nearly all actives have a fitted effect of over 55% in size
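Readout: luminescence from CellTiter-Glo after 30 min in the dark at RT. Cells: DT40 Tdp1-/- with stable hTDP1, 400/well. Exposure: compounds alone, ≥48 hr, 37 °C.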
ALOX12 inh = inhibitors of human 12S-lipoxygenase ALOX12 | P18054 | purified 12hLO, xylenol orange hydroperoxide absorbance | Potency, µM (series often up to 108 µM), without a hit: at the highest dose activity change, negative = inhibition, most hits filed as inhibitors | hit rate 1.1% among 580,000; note: potency is the fitted concentration of half-maximal effect
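Purified human 12hLO at 150 nM in 25 mM Hepes, 0.01% Triton X-100, pH 7.0, preincubated 15 min at room temperature with compound. Reaction started with 40 uM arachidonic acid, 30 min at room temperature. Hydroperoxide measured by Fe-xylenol orange, 573/405 nm absorbance ratio.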
IL-1B inflam inh = blocks inflammasome-driven IL-1 beta release; AID 743279; hit rate 4.7% among 360,000; activity change, % at 57.5 µM; THP-1 LPS/ATP IL-1B secretion, AlphaLISA, 16 h; hits give low values; in the data active = activity change below about -50%; inconclusive = mostly about -30% to -49%
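Secreted IL-1B measured by AlphaLISA bead assay after 16 h compound exposure of THP-1 cells; compounds (final up to 57.5 uM) added 1 h before LPS (250 ng/mL) and ATP (1.25 mM) stimulation; lower signal means less secretion.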
HT1080 IDH1KD tx = toxicity to HT-1080 IDH1 knockdown cells (counter line); Potency, µM (doses to about 46.1 µM), inactives show at the top dose activity, negative = toxicity, usual class: cytotoxic; HT-1080 IDH1 knockdown viability, ATP luminescence, 48 h; AID 686971; hit rate 2% among 360,000;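 note: potency is the fitted concentration of half-maximal effect; 0% = DMSO wells and -100% = cell-free medium wells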
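IDH1KD HT-1080 cells, 750/well, RPMI + 5% FBS; compound pinned after 2 h settling; 48 h, 37 °C; CellTiter-Glo luminescence; % activity normalised to DMSO and no-cell wells; curves fitted, classed by r2 and efficacy.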
HT1080NT lethal = kills 2HG-producing HT-1080-NT fibrosarcoma cells; Potency, µM (series often up to 46.1 µM), for the others: top-dose activity, negative = less viability, usual class: cytotoxic; hit rate 1.6% among 360,000; HT-1080-NT fibrosarcoma viability, CellTiter-Glo ATP luminescence, 48 h; AID 686970;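 note: NT is the 2HG producing partner of a matched IDH1 knockdown line; potency is the fitted concentration of half-maximal effect; 0% = DMSO-treated cells and -100% = media-only wells without cells; nearly all actives have a fitted effect of over 55% in size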
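Viability by CellTiter-Glo luminescence after 48 h compound exposure at 37C of HT-1080-NT cells (750/well, RPMI, 5% FBS). % activity scaled between DMSO wells and medium-only wells, then curve-fitted and categorized by curve class.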
DT40 TDP1 CPT = growth inhibition of DT40 Tdp1-/-;hTDP1 cells with camptothecin (screen for TDP1 inhibitors); hit rate 12% among 420,000; Potency, µM (titrated, usually from 46.2 µM), without a hit: at the highest dose activity change, negative = growth inhibition, most hits filed as inhibitors; chicken DT40 Tdp1-/-;hTDP1 cells + 20 nM CPT, ATP luminescence, 48 h; note: potency is the fitted concentration of half-maximal effect; nearly all actives have a fitted effect of over 55% in size
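Chicken DT40 Tdp1-/- cells stably complemented with human TDP1 were seeded at 400 cells/well in medium containing 20 nM camptothecin, exposed to pin-transferred compounds, and grown at 37 °C for at least 48 hr. Viability was read as ATP luminescence.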
An asterisk follows results filed as active; ? = inconclusive; / = no result given; [ ] = dose if it differs, or a comment. The sample as a whole holds a higher share of hits than the screen did. Unless noted, calls come from the whole dose curve; as a rule, active = well fitted curve in the direction sought with a large enough effect; inconclusive = small, poorly fitted or top-dose-only effect, or another doubt; inactive = no such curve, though single readings can be large; an effect the other way counts as inactive or inconclusive. Unless noted, % is set by controls: 0 for no effect and ±100 for the full control effect.

SMILES	TDP1 cell noCPT	ALOX12 inh	IL-1B inflam inh	HT1080 IDH1KD tx	HT1080NT lethal	DT40 TDP1 CPT
COc1ccccc1CCNC(=O)C(=O)NCc1n[nH]c(=O)c2ccccc12	/	-1%	/	/	/	/
O=C(Nc1ccc(Cl)c(C(F)(F)F)c1)NC1CC2CCCC(C1)N2C1CC1 (centres undefined)	11µM*	8%	?	?	?	11µM*
CN(CC(=O)Nc1ccc(Cl)c(Cl)c1)C(=O)c1ccccc1SCC(=O)N1CCCC1	23µM*	-30%	-16	-9%	-11%	?
CCc1ccc(NC(=O)CSC2=Nc3ccccc3C3=NC(CC(=O)NCc4ccc5c(c4)OCO5)C(=O)N23)cc1 (centres undefined)	23µM*	-29%	/	/	/	?
C=CCn1c(SCC(=O)Nc2ccc(C(=O)O)cc2)nc2scc(-c3ccccc3)c2c1=O	-6%	-3%	-13	-12%	3%	6%
Cc1ccc(NC(=O)c2cccc(Cl)c2)nc1	-26%	-14%	-7	-2%	-2%	-25%
Cc1cc[n+](CC(=O)c2cccs2)cc1	-9%	16%	-2	6%	4%	2%
CC(Sc1ccc(Cl)cc1)C(=O)N1CCN(c2nccs2)CC1 (centres undefined)	/	5%	/	/	/	/
CCc1ccc(C2c3[nH]c4ccccc4c3CCN2C(=O)CN2CCN(CC)CC2)cc1 (centres undefined)	26µM*	?	-72*	?	23µM*	?
Cc1cc(C)n(-c2ccc(C(=O)Nc3cccnc3Cl)cc2)n1	?	-3%	-23	2%	-5%	?
O=C(N/N=C/c1ccc(Oc2ccccc2)cc1)c1ccc(CSCc2ccccc2)cc1	/	9%	/	/	/	/
Cc1cccc(/C=C(\c2nc3ccccc3[nH]2)S(=O)(=O)c2ccccc2)c1	2.6µM*	-11%	-110*	9.2µM*	9.2µM*	4.1µM*
CS(=O)(=O)c1ccccc1-c1nnc(NC(=O)c2ccc(S(=O)(=O)N3CCCC3)cc2)o1	-3%	-13%	-2	-23%	-9%	-11%
COc1ccc(OC)c(NC(=O)Cn2c(-c3cnccn3)nc(C)c(CCO)c2=O)c1	/	5%	/	/	/	/
Clc1cccc(Nc2ncnc3ccc(Br)cc23)c1	?	-5%[57.4 µM]	-58*	?	7.9µM*	26µM*
Fc1cccc(-n2ncc(-c3nnnn3-c3ccccc3)c2C(F)(F)F)c1	-23%	7%	2	1%	-1%	-6%
CC(=O)N1CCc2c(sc3c2c(=O)n(Cc2ccccc2)c(=O)n3Cc2cc(C)ccc2C)C1	21µM*	-29%	/	/	/	16µM*
COc1ccc(C2C3C(=O)N(Cc4ccccc4)C(=O)C3ON2c2ccccc2)c(OC)c1OC (centres undefined)	21µM*	0%	-4	-4%	-7%	?
NCCCCCCCN1CCCC1	/	0%	/	/	/	/
O=C1CCc2cc(-c3csc(NC4CC4)n3)ccc2N1	/	35µM*	/	/	/	/
COc1ccc2cc3cc(C(=O)NCCc4ccccc4)sc3nc2c1Cl	16µM*	-35%	/	/	/	12µM*
O=C(NCC1Cn2cccc2C(=O)N1Cc1ccccc1)c1ccc2ccccc2n1 (centres undefined)	/	56%	/	/	/	/
C=CC[C@H](CC(=O)N(CCO)Cc1ccccc1)C(=O)NCCOC(=O)[C@@H](CC=C)Cc1ccc(F)cc1	?	7%	-10	-1%	-6%	?
CCCCn1c(=O)c2ccccc2n2c(=S)[nH]nc12	-16%	6.3µM*	19	2%	-21%	14%
CCN(CC)CC(=O)c1c[nH]c2ccc(C)cc12	23µM*	?	11	-6%	1%	21µM*
COc1cc2oc(=O)c(CC(=O)NCc3ccc4c(c3)OCO4)c(C)c2cc1OC	/	-10%	/	/	/	/
COc1ccc(N(C(=O)c2ccco2)C(C(=O)NC2CCCC2)c2ccccc2)cc1 (centres undefined)	?	?	-8	0%	-1%	?
COc1ccc(CCNC(=O)C(=O)NCC2OCCN2S(=O)(=O)c2ccc(Cl)cc2)cc1OC (centres undefined)	18µM*	-1%	6	-11%	-1%	?
